PMC10954555

biological target: Protein lin-37 homolog (UniProt Q96GY3); assay: cross-linking mass spectrometry; other
Sequence (Q96GY3 whole entry): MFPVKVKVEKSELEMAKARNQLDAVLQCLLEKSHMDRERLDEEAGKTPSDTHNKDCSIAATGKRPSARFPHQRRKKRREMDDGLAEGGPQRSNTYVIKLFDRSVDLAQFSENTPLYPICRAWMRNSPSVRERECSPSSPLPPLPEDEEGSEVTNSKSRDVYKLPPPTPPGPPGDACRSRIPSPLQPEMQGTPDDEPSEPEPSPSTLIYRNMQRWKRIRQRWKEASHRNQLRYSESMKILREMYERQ

Substance	listed as a hit
Protein lin-9 homolog, Q5TKA1	yes
Protein lin-52 homolog, Q52LA3	yes
Protein lin-54 homolog, Q6MZP7	yes

biological target: Transcriptional repressor p66-beta (UniProt Q8WXI9); assay: other; cross-linking mass spectrometry; other
Sequence (Q8WXI9 whole entry): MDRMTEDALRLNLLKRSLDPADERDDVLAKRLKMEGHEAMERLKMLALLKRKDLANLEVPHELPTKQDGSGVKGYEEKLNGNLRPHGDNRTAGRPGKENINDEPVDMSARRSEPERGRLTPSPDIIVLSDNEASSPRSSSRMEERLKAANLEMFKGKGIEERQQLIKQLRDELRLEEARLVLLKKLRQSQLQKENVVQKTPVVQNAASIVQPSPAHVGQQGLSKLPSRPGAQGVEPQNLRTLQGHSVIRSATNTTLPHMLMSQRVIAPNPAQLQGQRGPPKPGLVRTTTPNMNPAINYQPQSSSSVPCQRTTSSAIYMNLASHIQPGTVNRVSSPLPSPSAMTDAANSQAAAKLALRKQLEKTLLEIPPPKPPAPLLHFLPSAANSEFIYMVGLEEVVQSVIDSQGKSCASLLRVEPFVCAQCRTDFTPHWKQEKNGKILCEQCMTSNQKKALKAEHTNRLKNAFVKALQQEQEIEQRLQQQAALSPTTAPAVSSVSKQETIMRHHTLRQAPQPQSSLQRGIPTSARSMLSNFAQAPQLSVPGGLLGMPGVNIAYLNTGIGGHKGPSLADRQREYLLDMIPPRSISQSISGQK

Substance	listed as a hit
Metastasis-associated protein MTA2, O94776	yes
ATP-dependent chromatin remodeler CHD4, Q14839	yes
Transcriptional repressor p66-alpha, Q86YP4	yes
